Data on 25 molecules can be found in PubChem BioAssay AID1917 (Vanderbilt High Throughput Screening Facility, 2009).

Structures are written as SMILES. In all, about 3,000 compounds went through this assay and about 1,600 (53%) were called active. Not shown: some 10% with an inconclusive outcome. So high a share suggests a set chosen from earlier hits. Not all results are given here. Unmarked numbers belong to inactive results.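 Rule for the calls: active = Flux at 10 µM at least 3 SD below or above vehicle control mean in one or both replicates; inconclusive = no clear call, values can overlap the other calls; inactive = the rest.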

Chain of ATP-sensitive inward rectifier potassium channel 1 (Homo sapiens) (P48048 whole entry, looked up): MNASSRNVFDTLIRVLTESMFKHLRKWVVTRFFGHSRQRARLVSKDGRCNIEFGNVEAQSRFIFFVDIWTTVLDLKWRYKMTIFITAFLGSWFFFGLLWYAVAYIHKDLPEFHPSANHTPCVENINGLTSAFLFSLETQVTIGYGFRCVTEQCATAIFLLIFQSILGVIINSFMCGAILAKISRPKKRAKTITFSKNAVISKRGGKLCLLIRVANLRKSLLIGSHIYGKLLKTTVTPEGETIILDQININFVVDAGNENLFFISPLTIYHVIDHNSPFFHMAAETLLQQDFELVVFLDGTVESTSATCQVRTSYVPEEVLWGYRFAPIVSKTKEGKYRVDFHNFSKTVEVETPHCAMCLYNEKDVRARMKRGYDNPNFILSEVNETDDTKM

The test has as its target ATP-sensitive inward rectifier potassium channel 1 (Homo sapiens) (UniProt P48048). As to the kind of experiment: retested modulators of human Kir1.1 channel – cell-based, thallium flux, duplicate, resupplied hits, confirmation (AID 1917). The settings on record: ROMK thallium flux, fluorescence ratio; at 10 µM; hits give low values.
On to `CC1=C(C(=O)OCc2ccccc2)C(c2ccco2)n2ncnc2N1` (stereo not given), for which the normalized thallium flux (F/F0 slope) is 0.0737.

As for `O=C(CCl)N(Cc1cccc([N+](=O)[O-])c1)c1cccc(Cl)c1`, the normalized thallium flux (F/F0 slope) is 0.0469 (active).

In the case of `O=C(O)c1ccc2c(c1)C(=O)N(c1ccc(/C=C/C(=O)c3ccccc3)cc1)C2=O`, the normalized thallium flux (F/F0 slope) is 0.0504 (active).

Regarding `COc1ccc(C(=O)OCC(=O)c2ccc(C)c(S(=O)(=O)N3CCOCC3)c2)cc1OC`, the normalized thallium flux (F/F0 slope) is 0.0776.

For the molecule `CCOC(=O)Cc1csc(NC(=O)CSc2ccc(Br)cc2)n1`, the normalized thallium flux (F/F0 slope) was 0.0659 (active).

In the case of `CCOc1ccccc1C1C(C(=O)OC)=CN(C)C=C1C(=O)OC`, the normalized thallium flux (F/F0 slope) is 0.0653 (active).

On to `CCC(C)(C)n1nnnc1C(c1cccs1)N1CCN(c2nc3ccccc3s2)CC1` (stereo not given), for which the normalized thallium flux (F/F0 slope) was 0.0713.

As for `CN(C)/C=C(/C(=O)c1ccc(Cl)c(Cl)c1)c1nnnn1-c1ccccc1`, the normalized thallium flux (F/F0 slope) is 0.0735.

As for `CCOC(=O)Cc1csc(SCC(=O)NC(C)C23CC4CC(CC(C4)C2)C3)n1` (stereo not given), the normalized thallium flux (F/F0 slope) was 0.0513 (active).

As for `O=C(Cn1nc(CNc2ccc(Cl)cc2)[n+]2c1CCCCC2)c1ccc(Cl)cc1`, the normalized thallium flux (F/F0 slope) was 0.0549 (active).

`Cc1cc2cc(CN(Cc3cccs3)Cc3nnnn3CC3CCCO3)c(=O)[nH]c2cc1C` (stereo not given): the normalized thallium flux (F/F0 slope) is 0.0575 (active).

For `O=C1C(=O)N(c2ccccc2)c2ccccc21`, the normalized thallium flux (F/F0 slope) is 0.0906.

As to `COc1ccc(Br)cc1C(=O)Nc1cccc(C)c1C`, the normalized thallium flux (F/F0 slope) was 0.0855.

As to `Fc1ccc2[nH]c3c(N4CCSCC4)ncnc3c2c1`, the normalized thallium flux (F/F0 slope) was 0.0617 (active).

On to `C#CCOCCOCCOCCNc1nc(N2CCN(C(=O)[C@H](CCC(=O)O)n3cc(C(N)CO)nn3)CC2)nc(N2CCN(C(=O)[C@H](CCCCN)n3cc(C(N)[C@H](C)CC)nn3)CC2)n1` (stereo not given in full), for which the normalized thallium flux (F/F0 slope) is 0.0789.

As to `Cc1cccc2cc(CN(Cc3nnnn3Cc3ccccc3)C3CCCC3)c(=O)[nH]c12`, the normalized thallium flux (F/F0 slope) is 0.055 (active).

Turning to `CCOc1ccc2nc(Cl)c(C3CC(c4ccccc4)=NN3C(=O)c3cccs3)cc2c1` (stereo not given), the normalized thallium flux (F/F0 slope) was 0.084.

`Cc1ccccc1CCN(CC(=O)NC1CCCCC1)C(=O)c1csnn1`: the normalized thallium flux (F/F0 slope) is 0.0568 (active).

Turning to `CC(C(=O)NC1CCCC1)N(c1ccc(Oc2ccccc2)cc1)S(C)(=O)=O` (stereo not given), the normalized thallium flux (F/F0 slope) was 0.061 (active).

`Cc1cccn2c(=O)c3cc(C(=O)N4COCC4(C)C)n(C)c3nc12`: the normalized thallium flux (F/F0 slope) is 0.0444 (active).

Turning to `COc1ccc(Nc2cc(C)nc(-n3nc(C)cc3C)n2)cc1`, the normalized thallium flux (F/F0 slope) is 0.0854.

Take `CCOC(=O)C1=C(C)N=c2s/c(=C\C(=O)OC)c(=O)n2C1c1ccc(OC)cc1` (stereo not given): the normalized thallium flux (F/F0 slope) is 0.0406 (active).

Take `O=C(Nc1cccc(C(F)(F)F)c1)c1ccc(N2CCNCC2)c([N+](=O)[O-])c1`: the normalized thallium flux (F/F0 slope) is 0.0632 (active).

On to `O=C(Cc1ccccc1Cl)N1CCN(c2ccccn2)CC1`, for which the normalized thallium flux (F/F0 slope) is 0.0716.

Take `COc1ccc(-c2[nH]ncc2CN(C)Cc2c(C)n[nH]c2C)c(OC)c1`: the normalized thallium flux (F/F0 slope) is 0.0773.
